The source of these data is PubChem BioAssay (NCATS).

SMILES strings stand for the structures. Records with an inconclusive call do not appear. Values without a mark were called inactive. Activity calls are given as the source filed them. Calls come from the whole dose curve; as a rule, active = well fitted curve in the direction sought with a large enough effect; inconclusive = small, poorly fitted or top-dose-only effect, or another doubt; inactive = no such curve, though single readings can be large; an effect the other way counts as inactive or inconclusive.
Potency is the fitted concentration of half-maximal effect.

A short description of one experiment: Quantitative High-Throughput drug screen in 47 multiple myeloma cell lines against the NCATS MIPE library collection: MOLP8_DSMZ cell viability assay (AID 1918977).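 For viability (% of control): 100% = DMSO-only wells and 0% = media-only wells without cells.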 Note: nearly all actives have a fitted effect of over 45% in size. Conditions: MOLP8 myeloma viability, CellTiter-Glo ATP luminescence, 48 h; series mostly up to 45.8 µM; viability (% of control): at the top concentration. The method in brief:
(§1)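 500 cells/well; MIPE 4.0 drugs pin-transferred; 48 h, 37C, 5% CO2. CellTiter-Glo, 5 min RT, luminescence. Controls: DMSO 100%, media 0%.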
With `CC(C)=CCCC(C)=CCCC(C)=CCCC(C)=CCCC(C)=CCCC(C)=CCCC(C)=CCCC(C)=CCCC(C)=CCO`, the Potency was 9.35 µM (active).

`COc1ccc(CCC(=O)Nc2nc3ccc(Cl)cc3s2)cc1OC`: the “viability (% of control)” value was 104%.

With `CC(C)CNc1ccnc(NCc2csc(-c3ccccc3)n2)n1`, the Potency was 20.9 µM (active). Same read-out and setting: the result for `CC(C)C[C@@H](C(=O)N[C@H](C(=O)OC1CCCC1)c1ccccc1)[C@H](O)C(=O)NO` reads 23.5 µM (active).

Regarding `O=C(O)CCC=CCC[C@@H]1[C@H](N2CCCCC2)[C@@H](O)C[C@@H]1OCc1ccc(-c2ccccc2)cc1`, the “viability (% of control)” value was 104%. For the compound `O=C(Nc1cccc(C(F)(F)F)c1)Nc1cc(S(=O)(=O)NC2CC2)ccc1-c1ccsc1`, the Potency was 4.18 µM (active). The same measure, in the same setting: the result for `OCCn1cc(-c2ccc3c(c2)CCC3=NO)c(-c2ccncc2)n1` reads 0.0662 µM (active). For `CCC[C@H](N[C@@H](C)C(=O)N1[C@@H]2CCCC[C@H]2C[C@H]1C(=O)O)C(=O)OCC`, the “viability (% of control)” value is 112%. For `COc1cc2c(cc1OC)[C@@H]1Cc3ccc(OC)c(OC)c3CN1CC2`, the Potency is 7.43 µM (active). On the same count and under the same terms, the result for `O=C(Nc1cccc(Cl)c1)Nc1ncc(CCNc2ncnc3ccsc23)s1` reads 3.72 µM (active). The same measure, in the same setting: then `CC1(C)C(N(O)C(=O)Nc2ccc(Cl)cc2)N(c2ccc(Cl)cc2)C(=O)N1CC(=O)NN=CC=Cc1ccc([N+](=O)[O-])o1` (stereo not drawn), with 3.72 µM (active).

Another experiment can be described thus: Quantitative High-Throughput drug screen in 47 multiple myeloma cell lines against the NCATS MIPE library collection: NCIH929_DSMZ cell viability assay (AID 1918978). Note: nearly all actives have a fitted effect of over 35% in size. Conditions: NCI-H929 myeloma viability, CellTiter-Glo ATP, 48 h; series mostly up to 45.8 µM; viability, % of control: at the top concentration. Put shortly: as §1
(Cellular ATP, detected with luciferase, serves as a proxy for viable cell number.)
Regarding `CC(C)=CCCC(C)=CCCC(C)=CCCC(C)=CCCC(C)=CCCC(C)=CCCC(C)=CCCC(C)=CCCC(C)=CCO`, the “viability, % of control” value was 97.6%.

In the case of `CCCCC[C@H](O)C=C[C@H]1[C@H](O)CC(=O)[C@H]1CCCCCCC(=O)O`, the “viability, % of control” value is 105%.

`OC[C@H]1O[C@@H](O[C@H]2[C@@H](O)[C@@](O)(CO)O[C@@H]2CO)[C@H](O)[C@@H](O)[C@@H]1O`: the “viability, % of control” value is 90.8%. As to `CCCCCCCCCCCCCCCC(=O)O[C@H]1[C@@H](O)[C@@H](O)[C@@H]([C@H](NC(=O)[C@@H]2C[C@@H](CCC)CN2C)[C@H](C)Cl)O[C@@H]1SC`, the Potency is 2.96 µM (active). On the same count and under the same terms, then `COc1ccc(CCC(=O)Nc2nc3ccc(Cl)cc3s2)cc1OC`, with 18.7 µM (active). On the same count and under the same terms, the result for `CC(C)CNc1ccnc(NCc2csc(-c3ccccc3)n2)n1` reads 20.9 µM (active).

Regarding `NS(=O)(=O)c1cc(Cl)c(Cl)c(S(N)(=O)=O)c1`, the “viability, % of control” value was 115%. On to `O=C(Nc1ncc(SCCN2CCCC2)s1)[C@]1(c2ccc(S(=O)(=O)C3CC3)cc2)C[C@@H]1C1CCCCC1`, for which the Potency was 20.9 µM (active). For `COc1ccc(Cn2ccc3ccc(C(=O)NO)cc32)cc1`, the Potency was 18.7 µM (active). `COc1cc(F)c(C(C)C)cc1-c1ccc(C(F)(F)F)cc1CN1C(=O)O[C@H](c2cc(C(F)(F)F)cc(C(F)(F)F)c2)[C@@H]1C`: the “viability, % of control” value was 101%. With `CC(C)C[C@@H](C(=O)N[C@H](C(=O)OC1CCCC1)c1ccccc1)[C@H](O)C(=O)NO`, the Potency is 18.7 µM (active). Consider `CCCCC(C)(C)[C@H](O)C=C[C@H]1[C@H](O)CC(=O)[C@H]1CC=CCCCC(=O)O`, for which the Potency is 18.7 µM (active). For the compound `O=C(O)CCC=CCC[C@@H]1[C@H](N2CCCCC2)[C@@H](O)C[C@@H]1OCc1ccc(-c2ccccc2)cc1`, the “viability, % of control” value was 127%. On to `O=C(Nc1cccc(C(F)(F)F)c1)Nc1cc(S(=O)(=O)NC2CC2)ccc1-c1ccsc1`, for which the Potency was 23.5 µM (active). Turning to `O[C@@H](COc1cccc2ncccc12)CN1CCN(C2c3ccccc3[C@@H]3[C@H](c4ccccc42)C3(F)F)CC1` (stereo partly drawn), the Potency was 11.8 µM (active). Turning to `CCN1C[C@H](C)n2c(c(O)c3c(=O)n(Cc4ccc(F)c(Cl)c4)nc(C(=O)NC)c32)C1=O`, the “viability, % of control” value is 115%. With `CC(C)(O)CC(=O)NCCn1ccc2ncnc(Nc3ccc(Oc4cccc(C(F)(F)F)c4)c(Cl)c3)c21`, the Potency was 26.4 µM (active). For `CN1CC(=O)NC1=NC(=O)Nc1cccc(Cl)c1`, the Potency was 16.6 µM (active).

Regarding `CCC(=O)OCC(=O)[C@@]1(OC(=O)CC)[C@@H](C)C[C@@H]2[C@H]3CCC4=CC(=O)C=C[C@]4(C)[C@@]3(F)[C@@H](O)C[C@@]21C`, the “viability, % of control” value was 92.4%. In the case of `OCCn1cc(-c2ccc3c(c2)CCC3=NO)c(-c2ccncc2)n1`, the Potency is 20.9 µM (active). The same measure, in the same setting: then `C[C@@H]1CC=CC=CC=CC=C[C@@H](O[C@@H]2O[C@H](C)[C@@H](O)[C@H](N)[C@H]2O)C[C@@H]2O[C@](O)(C[C@@H](O)C[C@@H]3O[C@@H]3C=CC(=O)O1)C[C@H](O)[C@@H]2C(=O)O`, with 16.6 µM (active). As for `CCC[C@H](N[C@@H](C)C(=O)N1[C@@H]2CCCC[C@H]2C[C@H]1C(=O)O)C(=O)OCC`, the “viability, % of control” value is 117%.
